Source: PubChem BioAssay (National Center for Advancing Translational Sciences (NCATS))
PI5P4K alpha inh: inhibitors of human PI5P4K alpha; P48426; PI5P4Kalpha enzyme, ADP-Glo luminescence, 60 min; active compounds read low; max response, %; actives 1.2% (n = 330,000); active = max response of -50% or lower; inconclusive = between -30% and -50%; inactive = -30% or higher; also: value at the top dose of about 77 µM
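Reactions run in 0.038 M HEPES pH 7.4, 0.28 mM EGTA, 0.1% CHAPS and 5% DMSO, with PI5P4Kalpha, substrate, compound and 5 microM ATP final, one hour at room temperature. Readout is ADP-Glo luminescence.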
POLB inh: blocks human DNA polymerase beta activity | AID 485314 | Pol beta primer extension/strand displacement, fluorescence kinetic | actives 1.3% (n = 340,000) | P06746 | Potency, µM (doses to about 114 µM), actives largely listed as inhibitors
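Curves were derived by four-parameter Hill fits of normalized qHTS data. The kinetic fluorescent primer-extension read was taken at 0 and 10 min after 50 nM substrate, following a 15 min room-temperature preincubation of 10 nM enzyme with compounds.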
WRN helicase inh: blocks human WRN helicase | Q14191 | WRN helicase unwinding, fluorescent forked duplex, kinetic | Potency, µM (titrated, usually from 114 µM), usual class: inhibitors | actives 0.46% (n = 360,000); also: nearly all actives have a fitted effect of over 55% in size
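Kinetic fluorescence helicase assay: unwinding of a quenched forked DNA duplex (100 nM final) with 2 mM ATP final raises red fluorescence (525/598 nm). Compounds sat 15 min at room temperature with 20 nM WRN beforehand.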
Pol iota inh: DNA polymerase iota (human) inhibition; Pol iota fluorescent replication assay, 10 min; Potency, µM (top dose mostly 115 µM), usual class: inhibitors; actives 1% (n = 390,000); AID 588590
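Pol iota at 10 nM preincubated 15 min with compounds at room temperature; reaction started with fluorescent substrate, 50 nM final. Fluorescence read kinetically at 0 and 10 min; buffer-only wells as negative control.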
POLH inh: blocks human DNA polymerase eta activity; Q9Y253; recombinant Pol eta, fluorescent DNA replication assay; Potency, µM (top dose mostly 114 µM), usual class: inhibitors; actives 1.2% (n = 390,000); AID 588591
Target sequence (Q9Y253 whole entry, looked up): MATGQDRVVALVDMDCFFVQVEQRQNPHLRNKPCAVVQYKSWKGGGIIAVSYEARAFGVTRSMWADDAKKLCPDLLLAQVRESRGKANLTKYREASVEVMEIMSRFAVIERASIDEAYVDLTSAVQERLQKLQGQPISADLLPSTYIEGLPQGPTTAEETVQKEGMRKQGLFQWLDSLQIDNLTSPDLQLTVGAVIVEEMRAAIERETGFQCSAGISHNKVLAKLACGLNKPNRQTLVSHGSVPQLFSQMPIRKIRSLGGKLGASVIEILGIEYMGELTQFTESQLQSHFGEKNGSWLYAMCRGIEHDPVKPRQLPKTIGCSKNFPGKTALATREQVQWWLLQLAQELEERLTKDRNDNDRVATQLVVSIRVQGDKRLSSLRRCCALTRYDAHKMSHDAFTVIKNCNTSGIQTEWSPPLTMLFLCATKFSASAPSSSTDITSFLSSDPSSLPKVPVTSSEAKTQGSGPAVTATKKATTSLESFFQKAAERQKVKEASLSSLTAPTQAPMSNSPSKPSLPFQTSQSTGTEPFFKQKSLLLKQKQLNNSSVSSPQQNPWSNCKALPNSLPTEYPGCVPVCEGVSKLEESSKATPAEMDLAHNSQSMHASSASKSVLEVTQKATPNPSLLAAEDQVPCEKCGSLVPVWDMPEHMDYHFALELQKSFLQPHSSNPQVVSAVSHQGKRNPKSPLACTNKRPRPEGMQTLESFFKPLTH
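Pol eta at 10 nM preincubated with compounds 15 min at room temperature; reaction started with fluorescent substrate (50 nM final) and read kinetically at 0 and 10 min.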
POLK inh: blocks human DNA polymerase kappa activity. Q9UBT6. purified Pol kappa, fluorescent DNA synthesis assay, 10 min. Potency, µM (titrated, usually from 107 µM), usual class: inhibitors. actives 0.53% (n = 400,000). AID 588579
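First, compounds were pin-transferred onto 10 nM Pol kappa. After 15 min at room temperature, substrate was added to 50 nM final. Fluorescence was then measured kinetically at 0 and 10 min.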
A number is an active result; i = inactive; ? = inconclusive; nt = not tested or not shown; [ ] = dose if it differs, or a comment. Hits are enriched below; roughly 2.8% of the tested compounds scored in any of these assays. Unless noted, calls follow the shape of the dose curve; as a rule, active = well fitted curve in the direction sought with a large enough effect; inconclusive = small, poorly fitted or top-dose-only effect, or another doubt; inactive = no such curve, though single readings can be large; an effect the other way counts as inactive or inconclusive.

SMILES	PI5P4K alpha inh	POLB inh	WRN helicase inh	Pol iota inh	POLH inh	POLK inh
COC(=O)[C@@]12C[C@@H](CC(=O)N3CCN(C(=O)C4CC4)CC3)C(=O)N(Cc3cccc4ccccc34)C1=CCC(C)(C)C2	i	nt	i	nt	nt	nt
COc1ccc(Cc2nnc(NS(=O)(=O)c3ccc([N+](=O)[O-])cc3)s2)cc1	i	?	i	?	i	i
COc1cc2[nH]c(=O)n(CCCC(=O)NCc3ccccc3Cl)c(=O)c2cc1OC	nt	i	nt	i	i	i
CN(C)c1ccc(/C=C/c2nc3ccccc3s2)cc1Cl	nt	nt	nt	i	nt	i
O=C(O)CC/C(=C\c1ccccc1[N+](=O)[O-])c1nc2ccccc2s1	i	i	i	i	i	i
O=C1NC(=S)SC1=Cc1cc(Br)ccc1O	-76.7	nt	?	?	50.1µM	i
O=C(/C=C/c1ccco1)Nc1nc(-c2ccccn2)cs1	-93	25µM	?	?	?	32µM
CC1O[C@@H](OC2C(COC3OC(CO)C(O)[C@H](O)C3O)OC(OC3CC[C@]4(C)C(CC[C@@]5(C)[C@@H]4CC=C4[C@@H]6CC(C)(C)CC[C@]6(CO)C(O)C[C@]45C)C3(C)C)C(O)C2O)C(O)C(O)C1O (stereo partly specified)	i	nt	i	i	i	i
CCN(CC)c1ccc(N=Cc2ccccc2[N+](=O)[O-])cc1	i	i	i	?	i	i
Cc1ccc(/C=C(\C#N)C(=O)NCC2CCCO2)o1 (stereo unspecified)	i	i	i	i	i	i
Nc1cccc2cccnc12	nt	nt	nt	?	nt	i
COc1cc2cc(CCCOC(=O)c3ccco3)oc(=O)c2cc1OC	i	nt	i	i	i	i
COc1cccc(OC)c1-c1nn2c(-c3cc(-c4ccccc4)n[nH]3)nnc2s1	-66	?	40µM	28µM	6.3µM	28µM
O=C(O)CCc1nnc2cnc3ccccc3n12	nt	i	nt	i	i	i
O=c1c(CCc2ccccc2)nc2cnc(N3CCNCC3)nc2n1CCc1ccccc1	nt	nt	nt	nt	nt	i
COc1ccc(CNC(=O)CSc2nc(-c3ccc(OC)c(OC)c3)cc(C(F)(F)F)n2)cc1	nt	i	nt	i	i	i
O=C(CSc1nccn1Cc1ccccc1)NCc1ccco1	nt	28µM	nt	?	i	i
O=C(O)/C(CC(=O)c1ccc(Cl)cc1)=N/Nc1ccc([N+](=O)[O-])cc1[N+](=O)[O-]	-53	?	i[11.6 µM]	?	89µM	?
Cc1ccc(S(=O)(=O)NC(=O)COc2ccc([N+](=O)[O-])cc2)cc1	i	i	i	i	i	i
O=C(O)c1cc(N/N=C/c2cccs2)ccc1Cl	nt	22µM	nt	nt	nt	nt
O=C(Nc1ccc(F)cc1)Nc1ccccc1F	i	?	i	i	i	i
Clc1ccccc1-c1nc(NCc2cccs2)c2ccccc2n1	nt	nt	nt	nt	nt	32µM
CC(=O)Oc1cccc(C)c1	nt	nt	nt	nt	nt	i
COc1ccc(NC(=O)C(=O)NNC(=O)COc2ccc(OC)cc2)cc1	i	i	i	i	i	i
CCc1ccccc1NC(=O)Cn1nnc(C(=O)NCc2ccccc2Cl)c1N	nt	70.8µM	nt	89.1µM	i	?
SMILES	PI5P4K alpha inh	POLB inh	WRN helicase inh	Pol iota inh	POLH inh	POLK inh
Cc1ccc(S(=O)(=O)N(CC(=O)NCc2cccnc2)C2CCCCC2)cc1	i	i	i	i	i	i
COc1ccc(Cl)c(Cn2c(NCc3ccco3)nc3c2c(=O)n(C)c(=O)n3C)c1	?	14µM	?	?	?	?
CN(CCO)c1cc(Sc2nc3ccccc3s2)c2nonc2c1[N+](=O)[O-]	nt	i	?	22µM	i	i
O=C(N/N=C/c1ccccn1)c1cc(-c2ccc(Cl)s2)[nH]n1	?	35.5µM	i	i	i	i
Brc1ccc(-n2cnc(-c3ccccc3)c2)cc1	i	i	i	i	i	i
CCOc1ccc(-c2cc(C(=O)N3CCN(S(=O)(=O)c4cc(Cl)ccc4OC)CC3)[nH]n2)cc1	nt	i	nt	i	i	i
COc1ccccc1-c1nn2c(-c3ccco3)nnc2s1	nt	14µM	i	?	i	i
